Compound activity from PubChem.
Shown are actives, neighbours in structure and some others; about 2.7% of the full set was active somewhere.
SKN-1 inh – inhibitors of C. elegans SKN-1. C. elegans VP596 Pgst-4::GFP/RFP ratio, acrylamide-induced, 24 h. inhibition, % at 21.8 µM. 360,000 tested, 0.49% active. AID 624304;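 active = interference check ratio from 0.5 to 1.5 plus GFP to RFP signal ratio inhibition reaching or exceeding a fixed threshold, cut at about 30% in these data, passing the limit was not always enough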
CFTR F508del cor – correctors of CFTR F508del function in bronchial epithelial cells; 350,000 tested, 0.36% active; activity (quench increase), % at 7.58 µM; CFBE cells, YFP halide quenching; stimulated with forskolin plus potentiator P3; % fluorescence drop versus neutral controls;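 active = mean added fluorescence quench of at least 8% versus neutral control, with both replicates also reaching 8%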;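 also: cells transiently co-express mutant CFTR-F508del with the halide-sensitive YFP; corrector assay measuring rescue of mutant channel to the surface after 24 h compound exposure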
CendR NRP1 mod – alters CendR peptide binding to human NRP-1; O14786; FAM-RPARPAR peptide binding to NRP-1, fluorescence polarization; inhibition, % at 25 µM; 360,000 tested, 0.85% active; AID 602438;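 active = inhibition or corrected inhibition above about 18%, plus a signal ratio from 0.5 to 1.5, limit read from the data, passing the limit was not always enough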
Target sequence (O14786 whole entry, looked up): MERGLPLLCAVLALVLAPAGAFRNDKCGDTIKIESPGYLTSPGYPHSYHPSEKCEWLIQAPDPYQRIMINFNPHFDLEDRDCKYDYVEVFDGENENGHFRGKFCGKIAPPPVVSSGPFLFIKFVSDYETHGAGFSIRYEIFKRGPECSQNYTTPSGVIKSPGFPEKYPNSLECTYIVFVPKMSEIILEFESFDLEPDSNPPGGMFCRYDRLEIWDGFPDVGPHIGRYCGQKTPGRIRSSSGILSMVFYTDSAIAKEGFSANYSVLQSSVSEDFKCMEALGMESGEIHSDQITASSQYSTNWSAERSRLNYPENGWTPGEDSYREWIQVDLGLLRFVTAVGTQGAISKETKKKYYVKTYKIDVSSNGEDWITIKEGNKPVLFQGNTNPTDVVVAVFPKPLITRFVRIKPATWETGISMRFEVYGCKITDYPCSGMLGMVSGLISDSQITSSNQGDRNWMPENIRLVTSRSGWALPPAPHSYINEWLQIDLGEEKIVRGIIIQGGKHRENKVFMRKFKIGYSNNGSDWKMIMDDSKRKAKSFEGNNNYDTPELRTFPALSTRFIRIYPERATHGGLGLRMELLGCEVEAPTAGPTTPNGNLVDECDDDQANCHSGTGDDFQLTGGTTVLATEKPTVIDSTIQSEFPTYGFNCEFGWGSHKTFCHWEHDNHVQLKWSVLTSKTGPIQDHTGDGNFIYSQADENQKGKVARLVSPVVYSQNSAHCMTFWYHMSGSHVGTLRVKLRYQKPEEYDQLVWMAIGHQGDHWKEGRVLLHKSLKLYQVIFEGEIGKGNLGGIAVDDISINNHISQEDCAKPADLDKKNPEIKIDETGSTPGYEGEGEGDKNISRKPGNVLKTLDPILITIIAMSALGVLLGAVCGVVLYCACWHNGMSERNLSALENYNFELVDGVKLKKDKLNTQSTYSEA
ATG4B inh – ATG4B (human) cysteine protease inhibition. ATG4B cleavage of LC3-PLA2, NBD-HPC fluorescence, 1 h. inhibition, % at 8.33 µM. 340,000 tested, 0.51% active. AID 504462; in the data active = inhibition above about 40%
MPTP block – inhibitors of mitochondrial permeability transition pore; inhibition, % at 10 µM; 360,000 tested, 1.4% active; isolated mouse mitochondria, Ca2+ swelling absorbance, 30 min;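 active = inhibition of 50% or more, scaled per plate between neutral and stimulator controls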;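 also: 0% = DMSO wells given calcium and 100% = 1 mM EGTA wells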
Active calls of the source: *; x = no result given.

SMILES	SKN-1 inh	CFTR F508del cor	CendR NRP1 mod	ATG4B inh	MPTP block
COCC(=O)Nc1sc2c(c1C(=O)OC)CCCC2	34*	x	-5	2	1
CCCCc1ccc(-c2nc(-c3ccncc3)no2)cc1	7	x	-9	9	4
CCCNC(=O)N1[C@H](CO)[C@H](c2ccccc2-c2ccccc2)[C@@H]1C#N	x	-2	x	x	x
Cc1ccc(CNS(=O)(=O)c2ccc(-c3cnc(C4CC4)o3)cc2)cc1	7	2	21*	-10	0
CCC(c1nnnn1C1CCCC1)N1CCN(Cc2ccccc2)CC1 (stereo not drawn)	-24	x	11	-8	1
CCCCc1c(-c2ccccc2OC)ncn1Cc1ccc(C)cc1	x	2	x	x	x
O=C(NCC(=O)N(Cc1cccs1)C(C(=O)NC1CCCCC1)c1ccncc1)c1ccco1 (stereo not drawn)	42*	x	-2	-1	14
Cc1noc(C)c1S(=O)(=O)Nc1ccc2c(c1)C(=O)N([C@H](C)CO)C[C@H](C)[C@H](CN(C)Cc1ccc(C(=O)O)cc1)O2	x	1	x	x	x
COc1ccc(C#Cc2ccc([C@H]3[C@H]4CN(C(=O)c5ccncc5)CCCCN4[C@H]3CO)cc2)cc1	x	9.3*	x	x	x
O=[N+]([O-])c1ccc2cn(-c3ccccc3)nc2c1	57*	x	-4	6	3
CCc1ccc(C(=O)/C=C2\Sc3ccccc3NC2=O)cc1	11	x	-14	56*	1
Cc1cc(Cl)ccc1OCC(=O)OCC(=O)Nc1ccc(F)c([N+](=O)[O-])c1	1	x	-2	25	0
CO[C@H](CN(C)S(=O)(=O)c1ccc(F)cc1)[C@H](C)CN([C@H](C)CO)S(=O)(=O)c1cccc(Cl)c1	x	2	x	x	x
Cc1cccc(N=C2NC(=O)/C(=C/c3cccn3C)S2)c1C	41*	4	-75	18	3
COc1ccc2c(c1)SCCC2=O	-13	x	6	-7	2
Cc1ccc(NC(=O)CSCC(=O)Nc2ccccc2C(=O)N2CCCCC2)cc1	46*	1	6	0	-1
Cn1c(=O)oc2cc(S(=O)(=O)Nc3ccccc3)ccc21	5	0	3	-4	0
C[C@H]1CN([C@@H](C)CO)C(=O)c2cc(C3=CCCC3)cnc2O[C@H]1CN(C)C(=O)CN(C)C	x	-3	x	x	x
O=C(C[C@@H]1CC[C@@H]2[C@H](COC[C@H](O)CN2CCC(F)(F)F)O1)NCc1ccc(Oc2ccccc2)cc1	x	1	x	x	x
C[C@H]1CN([C@@H](C)CO)C(=O)Cc2cc(NC(=O)c3ccncc3)ccc2O[C@H]1CN(C)C(=O)Nc1ccc(C(F)(F)F)cc1	x	-3	x	x	x
Cc1ccc(N2C(=O)C(Cl)=C(N3CCN(C)CC3)C2=O)c(C)c1	-6	x	32*	-3	0
Cc1noc(C)c1COc1ccc(C(=O)NNC(=O)c2ccccc2)cc1	14	9.6*	18	3	0
COc1ccc(F)cc1COc1nc(C)nc2ccccc12	-4	-5	7	0	1
COC(=O)CSC1=C(C#N)C(c2ccc(C)o2)CC(=O)N1 (stereo not drawn)	-4	9.7*	-1	-4	0
Clc1ncccc1-c1nnn(-c2ccccc2Br)n1	53*	2	-3	8	-1
SMILES	SKN-1 inh	CFTR F508del cor	CendR NRP1 mod	ATG4B inh	MPTP block
Brc1ccc2nc(-c3ccccc3)c(Cc3ccsc3)n2c1	38*	-2	4	x	0
Fc1ccccc1N1CCN(c2cnc3ccccc3n2)CC1	12	x	24*	7	0
Cc1ccc(-c2cnc3c(c2)C(=O)N([C@H](C)CO)C[C@H](C)[C@H](CN(C)C(=O)c2cccnc2)O3)cc1	x	2	x	x	x
CC1=CC(C)(C)NC(=S)N1c1ccc(N(C)C)cc1	3	2	24*	-5	0
CCOc1ccc(C(=O)OCC(=O)Nc2ccc3c(c2)OCCO3)cc1OC	0	-1	25*	0	0
COc1ccc(-c2ccc(/C=C3/C(=N)N4C(C)=CSC4=NC3=O)o2)c([N+](=O)[O-])c1	43*	x	-31	0	2
COC(=O)c1ccsc1NC(=O)c1ccccc1	24	8.6*	3	3	0
O=C(CNC1CCCCC1)NN=C(c1ccccc1)c1ccccc1	2	12*	5	16	3
COc1ccc(CN2[C@@H]3CN(C(=O)CC(F)(F)F)c4ccccc4[C@@H]3[C@@H]2CO)cc1	x	-2	x	x	x
COc1ccc(S(=O)(=O)N(C)C[C@H]2Oc3cc(C#CC4CC4)ccc3S(=O)(=O)N([C@H](C)CO)C[C@@H]2C)cc1	x	2	x	x	x
CC(C)NC(=O)N(C)C[C@H]1Oc2ccc(NC(=O)Nc3ccccc3)cc2C(=O)N([C@H](C)CO)C[C@@H]1C	16	0	34*	-15	-2
C[C@H]1CNC(=O)c2c(C(=O)Nc3ccc(CNC(=O)OC(C)(C)C)cc3)ncn21	4	12*	-9	x	1
Cc1onc(-c2ccccc2)c1C(=O)NNC(=O)c1ccccc1	4	-1	-4	3	2
CC=Cc1ccc2n(c1=O)C[C@@H]1[C@@H](CO)[C@H](C(=O)NCC3CC3)[C@H]2N1CCC(F)(F)F (mixture of isomers)	x	1	x	x	x
Clc1nc2ccccc2cc1-c1nnn(-c2ccccc2Br)n1	26	3	4	21	0
O=S(=O)(Nc1ccc(Cc2ccncc2)cc1)c1ccc(Cl)c(Cl)c1	9	-2	3	6	0
Cc1nccc(-c2sc(-c3cccs3)nc2C)n1	39*	x	15	-11	-1
O=C(N/N=C/c1cccs1)c1ccc(NC(=O)c2ccccc2Cl)cc1	4	x	8	-10	2
CCCC(=O)Nc1ccc2c(c1)C(=O)N(C)[C@@H]1CC[C@@H](CC(=O)O)O[C@@H]1CO2	x	1	x	x	x
Cc1ccnc(N2CCC(C(=O)Nc3ccc4c(c3)OCCO4)CC2)n1	5	-1	25*	-7	-3
CCOC(=O)c1ccc(Nc2sc(C(=O)c3cccc([N+](=O)[O-])c3)c(N)c2C#N)cc1	12	12*	-5	0	4
COc1ccccc1NC(=S)NCCc1ccccc1	29	x	30*	-16	-2
COc1ccc(-c2nc(-c3ccccc3)c(-c3cccs3)[nH]2)cc1OC	0	x	-21	10	3
COc1ccc(N2CCc3c(C)nc4c(OC)cc(OC)cc4c32)cc1	2	11*	1	9	36
CC1(C(=O)Nc2ccccc2)CCN1C(=O)Cc1ccc(-c2ccccc2)cc1 (stereo not drawn)	22	-1	-12	x	8
CC1=NN(c2ccccc2)C(=O)C1N=Nc1cccc(O)c1 (stereo not drawn)	-5	19*	0	-1	5
